Results taken from the supplement of paper PMC4166925.
± gives the standard deviation of the averaged measurements. In all, about 33,000 sequences were measured (“E-score (dimensionless, -0.5 to 0.5)”: median about -0.049, highest 2% from about 0.37 on). The full list was thinned out, with the highest values kept by preference.

Tested on: T1, PmTbr T-box DNA-binding domain (GST fusion)
T1 sequence: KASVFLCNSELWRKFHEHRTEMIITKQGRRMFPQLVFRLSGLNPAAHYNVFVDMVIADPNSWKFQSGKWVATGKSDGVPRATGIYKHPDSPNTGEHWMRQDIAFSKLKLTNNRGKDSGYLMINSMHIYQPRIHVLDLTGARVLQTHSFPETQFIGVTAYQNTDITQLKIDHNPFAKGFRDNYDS
Assay: PBM E-score of 8-mer (E-score (dimensionless, -0.5 to 0.5)); Tbr is Tbrain of the sea star Patiria miniata (Pm) or the sea urchin Strongylocentrotus purpuratus (Sp); higher = stronger binding preference
Conditions: the construct has about 5 more residues each side
Outline: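 Universal Agilent oligonucleotide arrays, made double-stranded by primer extension, were incubated with 200 nM GST-fused Tbr T-box DNA-binding domain in PBS (pH 7.5). The protein was expressed in BL21 E. coli at 20 °C and purified by glutathione affinity chromatography. After scanning and quantification, the Universal PBM Analysis Suite assigned an enrichment E-score to each ungapped 8-mer, averaged over duplicate arrays.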

Sequence | PBM E-score of 8-mer
ACTAACAG | 0.216 ± 0.045
ATGGTGAC | 0.262 ± 0.049
CACACGTC | 0.4359 ± 0.0027
TTGTCAAA | 0.144 ± 0.09
TCGCTAAA | 0.163 ± 0.043
ATGTCACC | 0.385 ± 0.015
CGCGCATC | 0.0691 ± 0.012
ACAGGCTC | 0.0148 ± 0.018
CAGGTGCA | 0.277 ± 0.021
GACACCGA | 0.286 ± 0.024
GACACTTA | 0.3962 ± 0.0036
TAACACAA | 0.313 ± 0.0094
GTCCAGGA | -0.195 ± 0.049
AATGTGTA | 0.226 ± 0.029
GCACCTGA | 0.391 ± 0.024
ACTGCTGG | -0.191 ± 0.0095
CGTTAGCA | 0.394 ± 0.012
GAACACCA | 0.0994 ± 0.0056
ATCAGGTC | -0.169 ± 0.12
ACACTACG | 0.283 ± 0.0065
CGGTGTCC | -0.00395 ± 0.072
CTTGGAAA | -0.0932 ± 0.023
AATCGCGT | 0.169 ± 0.035
CTTCGATA | -0.00351 ± 0.034
AGCGTCCT | -0.167 ± 0.046

Sequence | PBM E-score of 8-mer
CTTGTCGC | 0.277 ± 0.012
CAGGTGCC | 0.4 ± 0.0072
GACCTGAC | -0.0852 ± 0.017
AAAACATT | -0.0945 ± 0.013
CACCTAAG | 0.381 ± 0.021
CGTTATCC | -0.058 ± 0.009
ACTCGCAT | -0.0149 ± 0.006
CAAATGTC | 0.0249 ± 0.12
ATTCGCAA | 0.298 ± 0.027
GGATTAAC | 0.0329 ± 0.085
CCGCGAAC | 0.271 ± 0.036
AAACGTTG | -0.22 ± 0.042
AAATAGGA | -0.294 ± 0.053
ATGGTGCC | 0.193 ± 0.051
GGTACGAC | -0.0493 ± 0.042
AGCCACGC | -0.0441 ± 0.025
GCGAGAAA | 0.356 ± 0.034
AACCTAAG | -0.12 ± 0.084
AGCGCGAT | 0.291 ± 0.0076
TATGATAA | -0.0124 ± 0.036
CTCGTCAA | 0.141 ± 0.04
ATTCTCAG | 0.0465 ± 0.077
TGCGAAAA | 0.391 ± 0.03
ATGTGTGC | 0.219 ± 0.016
ACACATCT | 0.325 ± 0.019

Sequence | PBM E-score of 8-mer
AAAGTGAT | 0.299 ± 0.012
AGAGTGCA | 0.0698 ± 0.0037
ATGTGTTA | 0.446 ± 0.0057
CATCAAAC | -0.0906 ± 0.034
AGCACCTA | 0.435 ± 0.00088
AGCACCTG | 0.415 ± 0.0079
GGCACCGA | -0.0859 ± 0.03
CTTGCACA | 0.148 ± 0.026
ATAGTAAG | -0.216 ± 0.029
AGACTTTG | -0.00767 ± 0.055
ATGGGCCA | -0.105 ± 0.04
ACACCTGT | 0.472 ± 0.00061
CGGTATAC | -0.0592 ± 0.023
CAGAGGCA | -0.215 ± 0.071
AGTGAGAT | 0.287 ± 0.016
AAACCTGT | 0.0415 ± 0.013
AACTCTCG | -0.128 ± 0.018
AATGTGTG | 0.408 ± 0.014
GTGTCATA | 0.4057 ± 0.0013
GAGTGCGC | -0.0278 ± 0.044
AAAGTGAC | 0.392 ± 0.012
CCTCACAA | 0.155 ± 0.016
TATTCACA | 0.411 ± 0.029
ACGGTGCT | 0.164 ± 0.072
AACCTAGC | 0.088 ± 0.041

Sequence | PBM E-score of 8-mer
TTGCGAAA | 0.349 ± 0.034
GTGATAAC | 0.406 ± 0.02
CCCACTCC | -0.0608 ± 0.036
GTCCATGA | -0.052 ± 0.031
ACTTGTAA | 0.0472 ± 0.082
TCTAAGAA | -0.239 ± 0.028
AGCTGCCA | 0.18 ± 0.026
CGGGCCCG | 0.108 ± 0.013
ACTAGGTA | -0.23 ± 0.039
ATTCACAC | 0.4763 ± 0.0034
GCTCACAC | 0.424 ± 0.01
CGCGACAG | 0.308 ± 0.014
CATTAAGG | -0.136 ± 0.13
AAGGACTT | -0.228 ± 0.067
GAGTGTTA | 0.385 ± 0.012
CACTTGCA | 0.349 ± 0.0093
GCGCTCCC | -0.133 ± 0.028
AGCAGGTC | 0.0259 ± 0.014
CAATAGTG | 0.127 ± 0.061
CGGGTGCC | 0.247 ± 0.024
TAGGGTAA | -0.0929 ± 0.022
GTGTCAAA | 0.448 ± 0.0094
ATCTCACA | 0.372 ± 0.021
CCTTCCAC | 0.0992 ± 0.017
ATCGCACA | 0.3241 ± 0.00047

Sequence | PBM E-score of 8-mer
AGGTGGAG | 0.141 ± 0.0032
TCTTCACA | 0.377 ± 0.015
ACTCTTCT | -0.264 ± 0.02
GCACCTAC | 0.382 ± 0.0042
CCCAAAAC | 0.0141 ± 0.0023
GGCGAACA | 0.0467 ± 0.018
TCCTATAA | -0.189 ± 0.068
GATCACGC | 0.287 ± 0.017
ACGCCTGC | 0.24 ± 0.0036
CGCGAAAC | 0.355 ± 0.0087
CACCACAC | 0.367 ± 0.018
CCTCGCAA | 0.118 ± 0.0037
CGCAGGCC | -0.171 ± 0.036
GGCTAGAC | -0.231 ± 0.029
ACGGTGAC | 0.285 ± 0.0079
GAGGCCTA | -0.176 ± 0.014
CTGTGTCA | 0.216 ± 0.027
ACACATAA | 0.251 ± 0.0089
ATTTCCCG | -0.133 ± 0.0071
CTCAAGAA | -0.0351 ± 0.062
CTGCGAAC | 0.324 ± 0.013
AGAAGGTC | -0.315 ± 0.034
ACGTGTTG | 0.3744 ± 0.0004
CTTCACAC | 0.4785 ± 0.0022
TGTGCTAA | 0.346 ± 0.02

Sequence | PBM E-score of 8-mer
ATATTGCC | -0.106 ± 0.095
ATGGTGAG | 0.223 ± 0.0051
CTCCTTGC | -0.127 ± 0.067
TGACCTCA | 0.0125 ± 0.0081
CTGTTGGA | 0.0599 ± 0.038
TCCTCACA | 0.3327 ± 0.0011
ATTGCGCG | 0.0393 ± 0.076
AACCTTTA | -0.0895 ± 0.057
CGGCCTAA | -0.0861 ± 0.036
ATAGGCCC | -0.141 ± 0.098
CAGTGGTA | -0.0733 ± 0.022
CAGTGCGG | -0.0389 ± 0.1
AAGAGCGC | -0.188 ± 0.004
AATGTTAA | -0.0297 ± 0.11
CGGTGCCA | 0.195 ± 0.0034
AAACCTCT | -0.362 ± 0.051
ACTCTTAT | -0.0869 ± 0.047
ATCACAAA | 0.0643 ± 0.013
GGCGCTAC | 0.346 ± 0.037
GAGGTGAA | 0.294 ± 0.0035
ATGCCCAC | -0.186 ± 0.051
CAGAGGTC | -0.0549 ± 0.0023
CCTTGTAA | -0.0975 ± 0.037
ACGTGTAG | 0.118 ± 0.015
CGCTTCAG | -0.0405 ± 0.068

Sequence | PBM E-score of 8-mer
TACTTTCA | 0.0461 ± 0.077
GAGGTGTA | 0.44018 ± 0.00028
GCGACACC | 0.462 ± 0.011
GCTTCACA | 0.301 ± 0.014
CTGGGCCA | -0.217 ± 0.042
ATCACATA | 0.297 ± 0.028
CGCGAGAA | 0.32 ± 0.0046
AGGCGTCG | 0.353 ± 0.029
TAAGTGGA | -0.141 ± 0.0053
ATCACACC | 0.4877 ± 0.0026
GCCAAGCA | -0.0191 ± 0.018
GACAACAC | 0.391 ± 0.014
CTGTTCAC | 0.263 ± 0.012
CACGTTGG | 0.261 ± 0.0042
TAGTGGGA | -0.0944 ± 0.019
GGTGCAAA | 0.393 ± 0.0071
CAGCGCTG | 0.0573 ± 0.064
CTCGCGAA | 0.368 ± 0.0047
CTCTCACC | 0.383 ± 0.0077
GGGTGTAA | 0.385 ± 0.013
CGTGCCAC | 0.274 ± 0.03
AGGGGGTG | 0.316 ± 0.027
TGTGAGAA | 0.43 ± 0.0057
GTGTTGGA | 0.382 ± 0.0051
GCCACTAA | 0.153 ± 0.019

Sequence | PBM E-score of 8-mer
ACTTTTTC | 0.124 ± 0.02
GCTGTTGA | 0.0473 ± 0.023
AAGTGTCA | 0.4726 ± 0.0035
CCCAGAAC | -0.157 ± 0.065
AATCGCAC | 0.381 ± 0.0051
AGTTCACC | -0.0448 ± 0.0017
AGGTACCA | -0.0398 ± 0.018
AGACACCT | 0.4559 ± 0.0013
ACAAGAGG | -0.108 ± 0.048
ATCAGGTG | 0.404 ± 0.0092
GCTGACCC | -0.159 ± 0.14
ACACATCC | 0.3871 ± 0.0015
GGACACAC | 0.101 ± 0.0014
AGGTGTGC | 0.44 ± 0.0051
ACCCATAT | 0.0957 ± 0.013
CATTCACA | 0.385 ± 0.0049
GACAGCGC | 0.0941 ± 0.072
GGCGTGCA | -0.00275 ± 0.035
AGGCACCA | -0.171 ± 0.024
AGCGGGTG | 0.308 ± 0.017
CACCTGGC | 0.427 ± 0.007
ATTAACAG | 0.143 ± 0.048
CTTATGGC | -0.0928 ± 0.041
TATGATGA | -0.156 ± 0.037
CCCACCTA | 0.184 ± 0.016

Sequence | PBM E-score of 8-mer
AGCCACGG | -0.119 ± 0.013
GGGGTGTA | 0.175 ± 0.0049
ATGGTGTC | 0.383 ± 0.02
ACGCAGTA | -0.0663 ± 0.018
AAGAGGTC | -0.101 ± 0.02
AGTTGTTA | 0.388 ± 0.011
AGAGTTGC | 0.0099 ± 0.0045
CAGTGACG | 0.134 ± 0.011
AACGTGTC | 0.4102 ± 0.0015
CGGTGTAA | 0.131 ± 0.037
AGAGAAAG | 0.0684 ± 0.065
CTCACCAA | 0.211 ± 0.042
CATCGCAC | 0.373 ± 0.023
GAATTGTC | 0.184 ± 0.0043
CTCATTGC | -0.166 ± 0.087
CTGTCAGA | 0.211 ± 0.014
AAGGGTGA | 0.19 ± 0.0034
CTCCCGTA | -0.1898 ± 0.001
AGTCGACA | 0.253 ± 0.013
ACATCACT | 0.0297 ± 0.063
